Measured potencies and affinities stand elsewhere. Calls of active or inactive are those of the source. No rule for the calls is given here.
Test: V-ATPase regulators in yeast, concentration series – S. cerevisiae, pHLuorin, cherry pick 2, dose response (AID 602198)
Settings: pHLuorin vacuolar pH fluorescence; series mostly up to 33.1 µM

Structure (SMILES) | outcome
Cc1ccsc1/C=C1\C(=O)NC(=S)N(C)C1=O | inactive
COc1ccc(N2C(=O)/C(=C/c3ccc(C)o3)C(=O)NC2=S)cc1 | inactive

Source: PubChem BioAssay AID602198 (NMMLSC, 2012)
